From paper PMC7862700, “An all-to-all approach to the identification of sequence-specific readers for epigenetic DNA modifications on cytosine”

How the values were obtained:
Assay in all cases: DAPPL (digital affinity profiling via proximity ligation, sequencing); 10 mM Tris-HCl pH 7.5, 50 mM NaCl, 1 mM DTT, 4% glycerol, room temperature, 30 min; GST-TFs on glutathione beads, 16-mer random dsDNA library, 0.1% formaldehyde crosslink after washing; high values mean tight binding
Settings in all cases: protein: recombinant; tags: N-terminal GST; dsDNA, one strand shown
FLI1 = biological target: T1, FLI1 (Homo sapiens, UniProt Q01543 1-452)
T1 sequence: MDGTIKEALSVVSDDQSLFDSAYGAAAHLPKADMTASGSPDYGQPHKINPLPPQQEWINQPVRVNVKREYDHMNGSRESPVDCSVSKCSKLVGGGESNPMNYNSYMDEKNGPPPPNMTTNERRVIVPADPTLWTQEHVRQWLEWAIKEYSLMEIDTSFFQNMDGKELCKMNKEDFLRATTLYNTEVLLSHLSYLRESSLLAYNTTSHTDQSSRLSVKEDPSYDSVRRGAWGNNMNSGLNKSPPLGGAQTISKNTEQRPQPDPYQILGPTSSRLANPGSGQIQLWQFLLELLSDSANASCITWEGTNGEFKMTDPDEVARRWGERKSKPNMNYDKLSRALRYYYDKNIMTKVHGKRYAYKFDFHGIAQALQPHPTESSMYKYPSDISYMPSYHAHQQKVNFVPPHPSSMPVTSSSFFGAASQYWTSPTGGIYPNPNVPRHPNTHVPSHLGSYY
How it was run: (§1)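 Each value of binding signal is a hexamer's read frequency for a factor divided by the same hexamer's frequency in the tag-only sample. Barcoded, bead-captured GST fusions of human transcription factors made in yeast were pooled with that sample and incubated with 200 nmole of a random double-stranded 16-mer DNA library in Tris/NaCl/DTT/glycerol buffer at room temperature for 30 min. Washing, 0.1% formaldehyde crosslinking, proximity ligation, PCR and Illumina NextSeq500 sequencing followed.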

ELK1 = biological target: T2, ELK1 (Homo sapiens, UniProt P19419 1-428)
T2 sequence: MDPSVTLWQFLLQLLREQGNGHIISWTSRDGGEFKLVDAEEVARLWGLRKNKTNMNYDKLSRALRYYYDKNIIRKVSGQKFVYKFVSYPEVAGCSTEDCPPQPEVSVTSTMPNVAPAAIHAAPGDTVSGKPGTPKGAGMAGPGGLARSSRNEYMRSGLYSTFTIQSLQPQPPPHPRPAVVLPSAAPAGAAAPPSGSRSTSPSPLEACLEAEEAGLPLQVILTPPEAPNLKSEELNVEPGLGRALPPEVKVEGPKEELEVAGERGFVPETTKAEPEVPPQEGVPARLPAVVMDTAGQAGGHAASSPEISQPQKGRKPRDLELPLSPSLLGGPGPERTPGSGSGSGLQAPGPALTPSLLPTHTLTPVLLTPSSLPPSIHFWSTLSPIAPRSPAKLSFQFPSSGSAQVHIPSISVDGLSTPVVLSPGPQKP
How it was run: as §1

GABPA = biological target: T3, GABPA (Homo sapiens, UniProt Q06546 1-454)
T3 sequence: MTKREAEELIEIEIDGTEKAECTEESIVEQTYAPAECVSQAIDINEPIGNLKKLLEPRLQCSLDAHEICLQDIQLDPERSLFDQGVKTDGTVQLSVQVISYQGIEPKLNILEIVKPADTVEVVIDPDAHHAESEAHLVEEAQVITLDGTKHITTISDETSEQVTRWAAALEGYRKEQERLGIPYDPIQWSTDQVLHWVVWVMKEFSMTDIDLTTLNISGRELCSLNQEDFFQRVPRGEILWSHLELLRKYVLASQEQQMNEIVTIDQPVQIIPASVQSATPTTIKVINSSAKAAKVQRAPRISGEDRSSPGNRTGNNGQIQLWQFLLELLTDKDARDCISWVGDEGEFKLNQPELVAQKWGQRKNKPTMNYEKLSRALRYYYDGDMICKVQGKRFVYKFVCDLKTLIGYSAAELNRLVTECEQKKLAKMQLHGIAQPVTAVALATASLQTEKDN
How it was run: as §1

ERG = biological target: T4, ERG (Homo sapiens, UniProt P11308 1-479)
T4 sequence: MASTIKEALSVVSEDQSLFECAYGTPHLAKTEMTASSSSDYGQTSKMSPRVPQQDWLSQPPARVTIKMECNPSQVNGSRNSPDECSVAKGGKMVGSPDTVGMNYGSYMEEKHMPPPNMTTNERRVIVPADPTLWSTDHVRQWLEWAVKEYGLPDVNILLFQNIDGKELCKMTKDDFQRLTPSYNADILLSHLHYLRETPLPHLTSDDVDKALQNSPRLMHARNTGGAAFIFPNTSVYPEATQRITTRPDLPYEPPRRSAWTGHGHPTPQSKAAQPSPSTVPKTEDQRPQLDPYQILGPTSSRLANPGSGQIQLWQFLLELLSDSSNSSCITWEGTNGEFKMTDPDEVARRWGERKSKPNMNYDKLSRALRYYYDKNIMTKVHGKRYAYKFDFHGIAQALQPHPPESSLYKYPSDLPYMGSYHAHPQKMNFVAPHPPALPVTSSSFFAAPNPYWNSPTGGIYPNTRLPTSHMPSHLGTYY
How it was run: as §1

ELF1 = ELF1 (Homo sapiens, UniProt P32519 1-619)
ELF1, sequence (P32519 whole entry): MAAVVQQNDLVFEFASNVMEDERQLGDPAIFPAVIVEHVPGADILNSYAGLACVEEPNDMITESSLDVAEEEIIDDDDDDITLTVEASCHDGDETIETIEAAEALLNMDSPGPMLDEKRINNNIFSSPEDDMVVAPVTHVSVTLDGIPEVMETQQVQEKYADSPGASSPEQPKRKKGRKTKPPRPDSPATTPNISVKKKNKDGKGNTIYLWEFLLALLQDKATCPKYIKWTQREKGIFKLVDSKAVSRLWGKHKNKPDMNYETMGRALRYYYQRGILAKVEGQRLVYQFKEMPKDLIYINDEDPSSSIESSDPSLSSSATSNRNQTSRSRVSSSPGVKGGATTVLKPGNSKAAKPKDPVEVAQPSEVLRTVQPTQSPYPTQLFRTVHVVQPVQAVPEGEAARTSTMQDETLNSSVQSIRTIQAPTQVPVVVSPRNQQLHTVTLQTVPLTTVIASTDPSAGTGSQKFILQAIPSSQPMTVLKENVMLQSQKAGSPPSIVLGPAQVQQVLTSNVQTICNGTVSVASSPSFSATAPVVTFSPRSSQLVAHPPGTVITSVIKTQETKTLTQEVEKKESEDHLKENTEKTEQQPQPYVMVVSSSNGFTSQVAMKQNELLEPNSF
How it was run: as §1

EHF = biological target: T5, EHF (Homo sapiens, UniProt Q9NZC4 1-300)
T5 sequence: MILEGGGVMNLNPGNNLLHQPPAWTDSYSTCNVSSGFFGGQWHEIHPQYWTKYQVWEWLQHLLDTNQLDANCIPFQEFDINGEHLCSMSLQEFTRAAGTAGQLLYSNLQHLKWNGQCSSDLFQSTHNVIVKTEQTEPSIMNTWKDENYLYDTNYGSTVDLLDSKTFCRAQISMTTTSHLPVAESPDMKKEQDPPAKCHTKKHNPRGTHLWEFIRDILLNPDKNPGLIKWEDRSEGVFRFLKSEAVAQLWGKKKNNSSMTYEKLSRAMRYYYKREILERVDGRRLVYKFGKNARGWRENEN
How it was run: as §1

SPI1 = SPI1 (Homo sapiens, UniProt P17947 1-270)
How it was run: as §1

SPIB = SPIB (Homo sapiens, UniProt Q01892 1-262)
SPIB, sequence (Q01892 whole entry): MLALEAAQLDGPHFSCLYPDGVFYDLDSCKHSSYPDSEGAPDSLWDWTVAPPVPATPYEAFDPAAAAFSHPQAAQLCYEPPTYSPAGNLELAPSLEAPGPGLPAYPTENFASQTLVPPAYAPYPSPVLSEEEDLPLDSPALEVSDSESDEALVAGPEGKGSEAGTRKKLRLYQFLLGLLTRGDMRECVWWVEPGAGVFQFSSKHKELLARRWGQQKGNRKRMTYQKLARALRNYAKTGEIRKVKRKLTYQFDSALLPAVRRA
How it was run: as §1

ELK3 = biological target: T6, ELK3 (Homo sapiens, UniProt P41970 1-407)
T6 sequence: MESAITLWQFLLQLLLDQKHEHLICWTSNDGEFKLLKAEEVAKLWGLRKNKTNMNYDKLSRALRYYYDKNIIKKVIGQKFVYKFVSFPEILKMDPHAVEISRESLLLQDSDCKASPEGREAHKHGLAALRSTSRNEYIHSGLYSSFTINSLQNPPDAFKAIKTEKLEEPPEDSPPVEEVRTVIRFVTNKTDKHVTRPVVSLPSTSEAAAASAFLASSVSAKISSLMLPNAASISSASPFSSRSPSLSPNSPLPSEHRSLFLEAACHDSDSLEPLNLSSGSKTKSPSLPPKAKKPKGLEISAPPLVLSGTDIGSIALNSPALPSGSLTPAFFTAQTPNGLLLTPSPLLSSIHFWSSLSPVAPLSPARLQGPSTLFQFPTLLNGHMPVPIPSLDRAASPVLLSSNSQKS
How it was run: as §1

| Sequence | binding signal (FLI1) | binding signal (ELK1) | binding signal (GABPA) | binding signal (ERG) | binding signal (ELF1) | binding signal (EHF) | binding signal (SPI1) | binding signal (SPIB) | binding signal (ELK3) |
| --- | --- | --- | --- | --- | --- | --- | --- | --- | --- |
| TTTAAC | 1.18 fold enrichment (6-mer frequency, TF over GST control) | 1.16 fold enrichment (6-mer frequency, TF over GST control) | 1.08 fold enrichment (6-mer frequency, TF over GST control) | 1.13 fold enrichment (6-mer frequency, TF over GST control) | 1.21 fold enrichment (6-mer frequency, TF over GST control) | 1.1 fold enrichment (6-mer frequency, TF over GST control) | 1.19 fold enrichment (6-mer frequency, TF over GST control) | 1.14 fold enrichment (6-mer frequency, TF over GST control) | 1.21 fold enrichment (6-mer frequency, TF over GST control) |
| TTGGGG | 1.4 fold enrichment (6-mer frequency, TF over GST control) | 1.24 fold enrichment (6-mer frequency, TF over GST control) | 1.33 fold enrichment (6-mer frequency, TF over GST control) | 1.21 fold enrichment (6-mer frequency, TF over GST control) | 1.32 fold enrichment (6-mer frequency, TF over GST control) | 1.27 fold enrichment (6-mer frequency, TF over GST control) | 1.26 fold enrichment (6-mer frequency, TF over GST control) | 1.15 fold enrichment (6-mer frequency, TF over GST control) | 1.31 fold enrichment (6-mer frequency, TF over GST control) |
| AACTCT | 1.32 fold enrichment (6-mer frequency, TF over GST control) | 1.37 fold enrichment (6-mer frequency, TF over GST control) | 1.31 fold enrichment (6-mer frequency, TF over GST control) | 1.33 fold enrichment (6-mer frequency, TF over GST control) | 1.5 fold enrichment (6-mer frequency, TF over GST control) | 1.33 fold enrichment (6-mer frequency, TF over GST control) | 1.28 fold enrichment (6-mer frequency, TF over GST control) | 1.28 fold enrichment (6-mer frequency, TF over GST control) | 1.26 fold enrichment (6-mer frequency, TF over GST control) |
